Outcome data for 40 compounds are collected here from PubChem BioAssay (EPA / NIEHS).

Activity calls are given as the source filed them. The calls were made as follows: active = hit-call score of the fitted dose curve at least 0.9, where 1 is the maximum; inactive = score below 0.9.

The nature of this test: ATG_M_06_CIS: Attagene CIS-FACTORIAL HepG2 Assay for M06 Transcription Factor (Internal Marker) (AID 2282950). As to conditions: HepG2 Attagene CIS-FACTORIAL M06 internal marker reporter; actives raise or lower the signal. As to the method: ATG_CIS is a cell-based, multiplexed-readout assay that uses HepG2, a human liver cell line, with measurements taken at 24 hours after chemical dosing in a 24-well plate.ATG_M_06_CIS is one of 52 assay component(s) measured or calculated from the ATG_CIS assay. It is designed to make measurements of mRNA induction, a form of inducible reporter, as detected with fluorescence intensity signals by Reverse transcription polymerase chain reaction (RT-PCR) and Capillary electrophoresis technology.Data from the assay component ATG_M_06_CIS was analyzed into 1 assay endpoint. This assay endpoint, ATG_M_06_CIS, was analyzed with bidirectional fitting relative to DMSO as the negative control and baseline of activity. Using a type of inducible reporter, measures of mRNA for gain or loss-of-signal activity can be used to understand the background control at the transcription factor-level as they relate to the gene . Furthermore, this assay endpoint can be referred to as a secondary readout, because this assay has produced multiple assay endpoints where this one serves a background control function. To generalize the intended target to other relatable targets, this assay endpoint is annotated to the background measurement intended target family, where the subfamily is internal marker.
Human liver HepG2 cells are transiently transfected with multiple reporter transcription units (MRTUs) in 6-well plates using FuGene 6 reagent (Roche; 3 ml FuGene/1 mg DNA). The MRTU constructs are regulated by a cis-regulating element (promoter). […] A major difference between the CIS and TRANS system is that in CIS activities of endogenous TFs are measured, whereas the TRANS assay evaluates changes in activities of exogenous, chimeric NR-Gal4 proteins. […] At the end of 24 hour incubation, total RNA was isolated using TriZol reagent (Invitrogen). The isolated RNA is then reverse-transcribed using oligo(dT) primer and Mo-MLV reverse transcriptase (Invitrogen) with DNAse I (Ambion) treatment for 30 min. The one-tenth of the produced cDNA was amplified by PCR using Taq DNA polymerase (Invitrogen) and two reporter sequence-specific primers. The PCR products were fluorescently labeled by primer extension with 6-arboxyfluorescein (6-FAM) 5'-labeled reporter sequence-specific primer (2 min at 95 C, 20 s at 68 C and 10 min at 72 C) and these products were digested with 5U of HpaI (New England Biolabs) for 2h at 37 C. The fragments were purified using Qiaquick PCR columns (Qiagen), analyzed on an ABI 3130xL genetic analyzer (Applied Biosystems) with peak positions identified by using a set of X-rhodamine (ROX)-labeled MapMarker1000 molecular weight standards (BioVentures). The raw capillary electrophoresis data was processed using Attagraph software (Attagene).
Turning to `COCC(=O)N(c1c(C)cccc1C)N1CCOC1=O`, the compound was called inactive.

As to `O=C(O)CCCc1ccc(N(CCCl)CCCl)cc1`, the compound was called inactive. On to `N#CCCCl`, for which the outcome was inactive. Regarding `O=[N+]([O-])C=Cc1ccccc1`, the compound was called inactive. With `CC(C)(C)C(O)C(Oc1ccc(-c2ccccc2)cc1)n1cncn1` (stereo not given) the entry was “inactive”; with `CC(=O)c1cc2c(cc1C)C(C)(C)C(C)CC2(C)C` (stereo not given), “inactive”. Take `BrCBr`: the compound was classed as inactive. With `O=C1C(Cl)=C(Cl)C(=O)C(Cl)=C1Cl` the entry was “inactive”; with `O=[N+]([O-])c1cc(C(F)(F)F)c(Cl)c([N+](=O)[O-])c1Cl`, “inactive”; with `COC(C)(C)CCC[C@H](C)C/C=C/C(C)=C/C(=O)OC(C)C`, “inactive”. `CCOC(=O)C1OC1(C)c1ccccc1` (stereo not given): the outcome was inactive. Take `Nc1ccccc1C(=O)Oc1ccc2ccccc2c1`: the compound was classed as inactive. For `CCCC=NO`, the result was inactive. In the case of `[Cl][Sb]([Cl])[Cl]`, the outcome was inactive. With `C=CC(=O)OCCCCOC(=O)C=C` the entry was “inactive”; with `C[C@]12CCC(=O)C(O)=C1CC[C@@H]1[C@@H]2CC[C@]2(C)C(=O)CC[C@@H]12`, “inactive”.

Turning to `COc1ncc(F)c2nc(S(=O)(=O)Nc3c(F)cccc3F)nn12`, the call was inactive. With `[Cl-].[Cl-].[Cl-].[Yb+3]` the entry was “inactive”; with `Nc1ccc([N+](=O)[O-])cc1N`, “inactive”; with `C=CC(=O)OCCO`, “inactive”. With `C=CC(=O)OCC(CC)CCCC` (stereo not given), the outcome was inactive. The value for `CCN(CC)C(=S)S` was “inactive”.

On to `CC(C)C(=O)Cl`, for which the outcome was inactive. Turning to `CC(C)C#N`, the result was inactive. As to `c1ccc(Nc2ccc3ccccc3c2)cc1`, the result was inactive. On to `COc1cc(OC)c(OC)cc1C=O`, for which the call was inactive. Take `CC(C)CCCCCCCOC(=O)c1ccccc1C(=O)OCCCCCCCC(C)C`: the result was inactive. With `O=C(O)COc1ccccc1` the entry was “inactive”; with `ClCC(Cl)Cl`, “inactive”; with `CCCCCCCCCCCCCCCC[N+](C)(C)C`, “inactive”. For `CCOP(O)OCC`, the compound was classed as inactive. With `CCC[N+](=O)[O-]`, the result was inactive.

Regarding `Clc1ccc(-c2ccccc2)cc1`, the compound was called inactive. Turning to `ClC1=C(Cl)[C@]2(Cl)[C@@H]3[C@@H](Cl)[C@H](Cl)C[C@@H]3[C@@]1(Cl)C2(Cl)Cl`, the call was inactive.

With `CCc1cc(C)cc(CC)c1-c1c(OC(=O)C(C)(C)C)n2n(c1=O)CCOCC2`, the compound was called inactive. In the case of `CNC(=N[N+](=O)[O-])NCC1CCOC1` (stereo not given), the call was inactive.

Regarding `CC(C)CCCCCCCOP(=O)(Oc1ccccc1)Oc1ccccc1`, the compound was classed as inactive.

For the compound `CCCCCc1cc(O)cc(O)c1`, the result was inactive. The value for `N#Cc1cc(I)c(O)c(I)c1` was “inactive”; that for `Cc1ccc(N(SC(F)(Cl)Cl)S(=O)(=O)N(C)C)cc1` was “inactive”.
